Compound activity: PubChem, National Center for Advancing Translational Sciences (NCATS)
HT1080-NT tox: qHTS for induction of synthetic lethality in tumor cells producing 2HG: qHTS for the HT-1080-NT fibrosarcoma cell line; 360,000 compounds, 1.6% hits; Potency, µM (highest dose often 46.1 µM), without a hit: at the top dose activity, negative = less viability, hits mostly cytotoxic; AID 686970, 2013; HT-1080-NT fibrosarcoma viability, CellTiter-Glo ATP luminescence, 48 h;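 also: NT is the 2HG producing partner of a matched IDH1 knockdown line; 0% = DMSO-treated cells and -100% = media-only wells without cells; nearly all actives have a fitted effect of over 55% in size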
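Toxicity toward the 2HG-producing NT line was scored as %Activity, normalised to DMSO and no-cell wells, from CellTiter-Glo luminescence after 48 hours' treatment.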
HT1080 IDH1KD tx: qHTS for induction of synthetic lethality in tumor cells producing 2HG: qHTS for the HT-1080-IDH1KD cell line; 360,000 compounds, 2% hits; Potency, µM (highest dose often 46.1 µM), for inactives: at the highest dose activity, negative = toxicity, usual class: cytotoxic; AID 686971, 2013; HT-1080 IDH1 knockdown viability, ATP luminescence, 48 h;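 also: 0% = DMSO wells and -100% = cell-free medium wells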
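% activity derives from luminescence (CellTiter-Glo), normalised to DMSO and no-cell wells. HT-1080-IDH1KD cells, 750/well, had 48 h compound exposure at 37 °C.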
TGFb SMAD3 inh: qHTS for Inhibitors of TGF-b | 410,000 compounds, 1.2% hits | AID 588855, 2011 | HepG2 CAGA-GFP TGF-b/SMAD3 reporter, GFP fluorescence, 18 h; TGF-beta stimulated, 500 pg/mL final | Potency, µM (top dose mostly 46.1 µM), for the others: top-dose activity, negative = inhibition, hits mostly inhibitors; also: % is scaled to controls: 0 for no effect and ±100 for the full control effect; nearly all actives have a fitted effect of over 65% in size
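Smad-responsive CAGA-GFP expression was quantified in HEPG2 cells exposed to compounds and 500 pg/mL final TGF-beta for 18 h at 37 degrees C; unstimulated wells defined full inhibition.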
DT40 TDP1 CPT: qHTS for Inhibitors of human tyrosyl-DNA phosphodiesterase 1 (TDP1): qHTS in cells in presence of CPT. chicken DT40 Tdp1-/-;hTDP1 cells + 20 nM CPT, ATP luminescence, 48 h. Potency, µM (highest dose often 46.2 µM), for inactives: at the highest dose activity change, negative = growth inhibition, hits mostly inhibitors. 420,000 compounds, 12% hits. AID 686979, 2013; also: % is scaled to controls: 0 for no effect and ±100 for the full control effect; nearly all actives have a fitted effect of over 55% in size
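Cell growth measured by CellTiter-Glo luminescence after a minimum 48 h, 37 C compound exposure with 20 nM CPT in Tdp1-knockout DT40 cells stably expressing hTDP1, seeded 400/well; qHTS titration format.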
HepG2 tox: qHTS for Inhibitors of TGF-b: Cytotox Counterscreen; Potency, µM (series often up to 46.1 µM), inactives show top-dose activity change, negative = cytotoxicity, most hits filed as cytotoxic; AID 588856, 2011; HepG2 CAGA-GFP viability, ATP luminescence, 18 h; 410,000 compounds, 0.76% hits
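HepG2 CAGA-GFP cells (1000/well, DMEM with 1% FBS) received compound, then TGF-beta at 500 pg/mL final, and were incubated 18 hours at 37 degrees C. Viability was read by CellTiter-Glo luminescence. Media-only wells were set as complete cell-killing and DMSO as no toxicity.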
TDP1 cell noCPT: qHTS for Inhibitors of human tyrosyl-DNA phosphodiesterase 1 (TDP1): qHTS in cells in absence of CPT; DT40 Tdp1-/- hTDP1 cells, no CPT, ATP luminescence, 48 h; Potency, µM (highest dose often 46.2 µM), for inactives: at the highest dose activity change, negative = growth inhibition, usual class: inhibitors; 420,000 compounds, 15% hits; also: % is scaled to controls: 0 for no effect and ±100 for the full control effect; nearly all actives have a fitted effect of over 55% in size
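Compound effects on proliferation are scored in DT40 Tdp1-/-;hTDP1 cells in the absence of CPT. ATP levels (CellTiter-Glo luminescence) are recorded after a ≥48 hr, 37 °C incubation.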
Starred values were filed as active, the others as inactive; ? = inconclusive; / = no result shown; [ ] = another dose, or the depositor's remark. Compounds with a hit are over-represented: about 17% of the library has one in this group of screens. Calls follow the shape of the dose curve; as a rule, active = well fitted curve in the direction sought with a large enough effect; inconclusive = small, poorly fitted or top-dose-only effect, or another doubt; inactive = no such curve, though single readings can be large; an effect the other way counts as inactive or inconclusive. Potency is read from the fitted curve at half-maximal effect.

SMILES | HT1080-NT tox | HT1080 IDH1KD tx | TGFb SMAD3 inh | DT40 TDP1 CPT | HepG2 tox | TDP1 cell noCPT
CC1CCN(C(=O)Cn2cc(SCc3ccccc3)c3ccccc32)CC1 | / | / | -37% | 21µM* | -20% | 16µM*
COc1cccc(OC(=O)CSc2nnc(-c3ccc4c(c3)OCO4)o2)c1 | / | / | 16% | -12% | -10% | -12%
CCOc1ccc(-c2cccc(NS(=O)(=O)c3cccc([N+](=O)[O-])c3)c2)nn1 | 2% | 2% | -12% | -27% | 0% | ?
O=C(CN1C(=O)/C(=C/c2ccc(F)cc2)SC1=S)NC1CCS(=O)(=O)C1 (configuration not stated) | 7% | 0% | 1% | -20% | 12% | -14%
CC(C)(C)c1ccc(CC(=O)N2CCC2(C)C(=O)NS(=O)(=O)c2ccccc2)cc1 (configuration not stated) | 4% | 5% | 14% | -3% | -1% | 5%
COc1ccc(CN(C(=O)c2ccc3c(c2)OCCO3)C(C(=O)NC2CCCCC2)c2ccc3ncccc3c2)cc1 (configuration not stated) | -30% | 5%[9.24 µM] | -6% | ? | -4% | 18µM*
NC(=O)CN1C(=O)C(O)(CC(=O)/C=C\c2ccc3c(c2)OCO3)c2ccccc21 (configuration not stated) | ? | ? | 4% | -18% | 2% | ?
O=C(NNc1cc(Br)c(O)c(Br)c1)c1ccccc1 | -8% | -13% | -24% | ? | -11% | 18µM*
C#CCn1c(S(=O)(=O)Cc2ccc(C)cc2)nc(-c2ccccc2)c1-c1ccccc1 | -22% | ? | -4% | ? | -3% | ?
O=c1cc(-c2ccccc2[N+](=O)[O-])oc2ccccc12 | ? | 12µM* | -19% | 16µM* | 2% | 23µM*
CC(C1CC1)N(Cc1ccccc1)C(=S)Nc1ccccc1 (configuration not stated) | 19% | 8% | -1% | 15µM* | -14% | 23µM*
CCCCn1c(=O)[nH]c(=O)c2c1nc(CN1C(=O)c3ccccc3S1(=O)=O)n2CCC | 5% | 9% | -7% | -15% | -19% | ?
Cc1ccc2c(Cl)c(Cc3ccccc3)c(=S)[nH]c2n1 | 0% | -18% | 0% | ? | -24% | ?
O=C1CSC(=S)N1/N=C/c1ccc(O)c(O)c1O | -16% | -22% | ? | 26µM* | -2% | ?
N#Cc1ccc(N[C@@H]2CCN3C(=O)c4ccccc4[C@@H]3C[C@H]2O)cc1 | -2% | 2% | -9% | -12% | -14% | -14%
CCN(CC)S(=O)(=O)c1ccc(Nc2nc3ccccc3n3nnnc23)cc1 | -19% | -19% | -15% | 23µM* | 1% | 16µM*
CCc1ccc(OCC2NCCc3cc(OC)c(OC)cc32)cc1 (configuration not stated) | -14% | -9% | -29% | ? | -33% | 18µM*
CCn1c(SCC(=O)c2ccccc2)nnc1-c1cc2cc(Br)ccc2o1 | 14% | 0%[9.24 µM] | -1% | ? | -3% | 9.2µM*
CSCCC(NC(=O)COc1ccccc1)C(=O)N1CCCCCC1 (configuration not stated) | 6% | 0% | -5% | -24% | -12% | ?
CC(C)(C)CC(C)(C)c1ccc(O)c(CN2CCN(CCC#N)CC2)c1 | 8% | -21% | 0% | ? | -51% | 23µM*
CCNc1ncc2nc(-c3cccc(C#N)c3)c(=O)n(C)c2n1 | / | / | / | 4% | / | -4%
CCc1ccc(NC(=O)CN(Cc2ccccc2)S(=O)(=O)c2ccc3nc(C)sc3c2)cc1 | / | / | -22% | ? | -20% | ?
C/C(=N/Nc1cc(-c2ccccc2)nc(-c2ccccc2)n1)c1ccc(O)cc1 | -16% | ? | ? | 16µM* | -112% | 13µM*
O=C(Cn1cc(SCc2ccc(F)cc2)c2ccccc21)N1CCCCC1 | / | / | ? | 16µM* | -34% | 16µM*
Cc1cccc(COc2ccc(S(=O)(=O)N3CCOCC3)cc2[N+](=O)[O-])c1 | -4% | -4% | 0% | -6% | -22% | -16%
SMILES | HT1080-NT tox | HT1080 IDH1KD tx | TGFb SMAD3 inh | DT40 TDP1 CPT | HepG2 tox | TDP1 cell noCPT
Cc1nc2cnc(N(C)C)nc2n(-c2ccccc2)c1=O | / | / | / | -9% | / | -8%
O=C(CSC1=Nc2ccccc2C2=NC(Cc3ccccc3)C(=O)N12)Nc1ccccc1 (configuration not stated) | / | / | 0% | ? | -13% | ?
CCN(CC)CCOC(=O)c1ccc(NC(=O)CCCN2C(=O)S/C(=C/c3ccc(OC)cc3)C2=S)cc1 | ? | 12µM* | -7% | ? | -28% | 21µM*
O=C(CC1Sc2ccc(C(F)(F)F)cc2NC1=O)Nc1ccc(Cl)c(C(F)(F)F)c1 (configuration not stated) | / | / | 14µM* | ? | -97% | ?
CC(C)Cc1nnc(NC(=O)CCS(=O)(=O)c2ccc(Cl)cc2)s1 | -2% | 4% | -21% | 21µM* | -2% | ?
COCCNC(=O)CSc1cn(CC(=O)N2CCCCCC2)c2ccccc12 | / | / | ? | ? | -18% | 0.52µM*
COc1ccc(C2c3[nH]c4ccccc4c3C[C@H]3C(=O)N(c4ccccc4C(=O)NCCN4CCOCC4)C(=O)N23)cc1 (some centres not stated) | -9% | 0% | -6% | 23µM* | 8% | ?
Nc1nc(N)nc(-c2cc(O)ccc2O)n1 | -2% | 0% | ? | 8.2µM* | 5% | 5.8µM*
CN(C)c1ncc2nc(-c3ccccc3)c(=O)n(Cc3cccs3)c2n1 | / | / | / | 13% | / | 11%
Cc1csc2nc(-c3cccc(NS(C)(=O)=O)c3)cn12 | / | / | 0% | 1% | -12% | -6%
COCCn1c(=S)[nH]c2cc(C(=O)N3CCN(Cc4ccccc4)CC3)ccc2c1=O | 13% | 22% | / | -26% | / | ?
CN(Cc1nc(Cc2ccccc2F)no1)CC1(N2CCOCC2)CCCCC1 | 3% | 1% | 4% | -4% | -10% | ?
CCCCCc1cc(=O)oc2c(C(CCN3CCCC(C)C3)c3cc(OC)c(OC)c(OC)c3)c(OC)cc(OC)c12 (configuration not stated) | ? | ? | ? | ? | 16µM* | 29µM*
CCN1CCN(Cc2c(O)ccc3c2O/C(=C\C=C\c2ccccc2)C3=O)CC1 | ? | ? | 1% | 26µM* | -18% | 12µM*
